Bioassay records: PubChem, National Center for Advancing Translational Sciences (NCATS)
Shiga toxin inh: A qHTS for Small Molecule Inhibitors of Shiga Toxin. Vero cells, Shiga toxin protein synthesis inhibition reporter. inhibition, % at 38.7 µM. 290,000 compounds, 9.2% hits. AID 2315, 2010; in the data active = inhibition mostly above about 28%, no sharp cut-off; inactive = mostly below about 43%; note: 0% is about no effect
CHX counter: Cycloheximide Counterscreen for Small Molecule Inhibitors of Shiga Toxin; cell reporter, cycloheximide protein synthesis inhibition counterscreen; AID 2314, 2010; 300,000 compounds, 12% hits; max response, %; in the data active = max response mostly above about 13%, no sharp cut-off; inactive = mostly below about 14%; note: read at 38.3 µM for the half of the compounds with a filed dose; 0% is about no effect
SARS PLpro yeast: qHTS of Yeast-based Assay for SARS-CoV PLP. S. cerevisiae expressing SARS-CoV PLpro, growth rescue. Potency, µM (series often up to 32.9 µM), for the others: top-dose activity, positive = growth rescue, most hits filed as activators. AID 485353, 2010. 330,000 compounds, 0.19% hits; calls by dose curve; note: potency is the fitted concentration of half-maximal effect; 0% is about no effect; nearly all actives have a fitted effect of over 55% in size
AMA1-RON2 inh: qHTS for Inhibitors of AMA1-RON; Towards Development of Antimalarial Drug Lead: Primary Screen; AlphaScreen AMA1-biotinylated RON2 peptide binding; 360,000 compounds, 0.2% hits; Plasmodium falciparum AMA1 (3D7) - RON2 peptide interaction; Potency, µM (highest dose often 58.2 µM), inactives show top-dose activity change, negative = inhibition, actives largely listed as inhibitors; AID 720542, 2013;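 note: potency is the fitted concentration of half-maximal effect; 0% = vehicle wells and -100% = peptide control; nearly all actives have a fitted effect of over 45% in size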
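AMA1 (3D7) with his tag at 25 nM final met compounds first, then biotinylated RON2 peptide at 25 nM; detection used donor plus acceptor beads, 10 µg/mL apiece, read by AlphaScreen after 30 min at room temperature.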
AmpC no deterg: qHTS Inhibitors of AmpC Beta-Lactamase (assay without detergent); AmpC nitrocefin hydrolysis, absorbance 480 nm, 0.0001% Triton; 330,000 compounds, 0.52% hits; Potency, µM (titrated, usually from 57.1 µM), without a hit: top-dose activity change, negative = inhibition, most hits filed as inhibitors; AID 485341, 2010; P00811;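 note: potency is the fitted concentration of half-maximal effect; plate controls were no compound for no effect and no enzyme for full effect; nearly all actives have a fitted effect of over 20% in size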
Target sequence (P00811 whole entry, looked up): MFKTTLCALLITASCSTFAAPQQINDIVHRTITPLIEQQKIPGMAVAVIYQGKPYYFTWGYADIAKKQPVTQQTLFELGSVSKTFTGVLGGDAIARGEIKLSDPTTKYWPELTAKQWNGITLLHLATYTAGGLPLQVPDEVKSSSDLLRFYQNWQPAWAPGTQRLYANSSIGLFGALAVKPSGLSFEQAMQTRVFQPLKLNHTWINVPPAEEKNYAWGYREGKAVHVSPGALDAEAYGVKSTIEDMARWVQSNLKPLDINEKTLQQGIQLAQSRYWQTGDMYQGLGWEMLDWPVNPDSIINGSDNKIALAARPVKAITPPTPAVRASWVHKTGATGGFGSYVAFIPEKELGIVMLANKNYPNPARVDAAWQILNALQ
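AmpC (5.3 nM in the dispensed reagent) in 20 mM phosphate pH 7.0 with 0.01% (detergent screen) or 0.0001% Triton X-100 was preincubated with compounds for 15 min at room temperature. Nitrocefin was then added from an 800 uM solution, and hydrolysis was followed at 480 nm.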
AmpC inh detg: qHTS Inhibitors of AmpC Beta-Lactamase (assay with detergent); P00811; AmpC hydrolysis of nitrocefin, absorbance 480 nm, 0.01% Triton; Potency, µM (top dose mostly 114 µM), inactives show at the highest dose activity change, negative = inhibition, most hits filed as inhibitors; 370,000 compounds, 0.041% hits; AID 485294, 2010;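 note: potency is the fitted concentration of half-maximal effect; 0% = no-compound wells and -100% = no-enzyme wells; nearly all actives have a fitted effect of over 25% in size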
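20 mM phosphate pH 7.0 + 0.01% (detergent screen) or 0.0001% Triton X-100; 5.3 nM AmpC reagent; cpd preinc 15 min RT; nitrocefin (800 uM stock) to start; A480 q20 s × 4 min; Activity was normalised to no-enzyme and no-compound control wells.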
Numbers without * were called inactive; ? = inconclusive; · = no result given. The entries come from a sample that favours hits as a whole. Unless noted, calls come from the whole dose curve; as a rule, active = well fitted curve in the direction sought with a large enough effect; inconclusive = small, poorly fitted or top-dose-only effect, or another doubt; inactive = no such curve, though single readings can be large; an effect the other way counts as inactive or inconclusive.

SMILES	Shiga toxin inh	CHX counter	SARS PLpro yeast	AMA1-RON2 inh	AmpC no deterg	AmpC inh detg
O=P1(c2ccccc2)CC=CC1	·	·	·	-5%	·	·
Cc1nn(-c2ccccc2)c(Cl)c1/C=N/NC(=O)c1[nH]ncc1Br	45*	29*	-4%	75%	-24%	3%
CN(c1cccc(NC(=O)CN(c2cccc(Cl)c2)S(=O)(=O)c2ccc(Cl)cc2)c1)S(C)(=O)=O	-15	-1	5%	-5%	-13%	?
COCC(=O)Nc1cc(C(=O)Nc2cccc(C)c2C)ccc1Cl	18	14*	-4%	1%	-12%	0%
N#Cc1c(Cl)nsc1NC(=O)c1ccccc1	132*	31*	-24%	4%	-28%	3%
O=C(Nc1nc(-c2ccccn2)cs1)C12CC3CC(CC(O)(C3)C1)C2	91*	34*	4%	75%	-21%	-5%
O=C(Cn1nnc(-c2ccccc2)n1)c1ccccc1	84	2	18%	5%	-25%	?
COc1ccc(-c2nc3ccccn3c2NC2CCCCC2)cc1SC1CCCCC1	·	·	-1%	-11%	-4%	-13%
CCCc1cc(=O)oc2cc(OCc3ccc(C(=O)O)cc3)ccc12	130*	47*	2%	-12%	-22%	2%
CCCS(=O)(=O)Nc1cccc(-c2nc3cccnc3s2)c1	57*	28*	-1%	2%	-32%	2%
COc1ccc2c(c1OC)C(=O)OC2Nc1nc(-c2cc3ccccc3oc2=O)cs1 (centres undefined)	68*	59*	-67%	1%	-24%	-5%
CCOc1ncccc1C(=O)OCC(=O)Nc1ccc2c(c1)OCCO2	·	·	-4%	8%	-17%	-21%
O=C(NNS(=O)(=O)c1ccc(Br)cc1)NC1CCCCC1	15	-2	?	-5%	-26%	5%
O=C(Nc1ccc2c(c1)OCO2)N1CCC(CO)(CC2CCCCO2)CC1 (centres undefined)	46*	17*	-2%	4%	-7%	6%
COc1ccc(/C=N/NC(=O)c2ccc(Br)cc2)c(OC)c1	47	23*	-2%	60%	-15%	-4%
O=C(OCC(=O)N1CCCCCC1)c1ccc([N+](=O)[O-])cc1Cl	27	15*	4%	2%	-19%	2%
Cc1cc(C(=O)COC(=O)CC2Sc3ccccc3NC2=O)c(C)n1-c1ccc(Br)cc1 (centres undefined)	42	26	-2%	-16%	0%	8%
N/C(=N\OC(=O)c1ccc(Br)cc1)c1ccccc1	144*	66*	-7%	24%	-16%	1%
CC1CCCCN1C(=O)CSc1nc2ccsc2c(=O)n1Cc1ccccn1 (centres undefined)	40*	14	3%	-1%	17%	-15%
CC(=O)c1ccc(NC(=O)Cn2c(=O)nc(-c3ccccc3)c3ccccc32)cc1	·	·	·	·	·	11%
CCOC(=O)C1=C(C)NC(=O)NC1c1ccccc1Cl (centres undefined)	-6	-1	2%	7%	-20%	-9%
CCc1cccc2c(-c3csc(=NC)n3C)c[nH]c12	1	9	1%	-13%	-2%	-6%
CC(=O)NNc1nc(-c2ccccc2)cs1	-6	1	0%	66%	-45%	2%
COc1cccc(NC(=O)CN(C)C(=O)CNC(=O)c2ccc(Oc3ccccc3)cc2)c1	·	·	3%	2%	60%	-15%
Cc1cc(C)c2nc(N3CCC(C(=O)NCC4CCCO4)CC3)sc2c1 (centres undefined)	25	21*	18%	-11%	128%	0%
SMILES	Shiga toxin inh	CHX counter	SARS PLpro yeast	AMA1-RON2 inh	AmpC no deterg	AmpC inh detg
COc1cc2c(cc1NC(=S)Nc1cccc3ccccc13)oc1ccccc12	103*	35*	-11%	-19%	-27%	-11%
c1ccc(CN=C2NN=C(c3ccccc3)CS2)cc1	62	55*	2%	33%	?	-7%
CC(C)Oc1cccc(C(=O)Nc2ccc(N3CCN(S(C)(=O)=O)CC3)cc2)c1	-12	-3	4%	-3%	-4%	?
S=c1[nH]nc(-c2ccc3ccccc3n2)o1	-5	-4	4%	-10%	-28%	0%
COc1ccc(/C=N/NC(=O)c2ccccc2)cc1CN1CCN(c2ccc(F)cc2)CC1	25	12*	2%	-6%	-4%	-5%
COc1cccc(OCc2cc(C(=O)N3CCC(c4ccncc4)CC3)no2)c1	-3	15	-9%	-3%	63%	?
